The values below come from PubChem BioAssay (Tox21).

Test [1] is described as follows: Nuclear factor erythroid 2-related factor 2/antioxidant responsive element (Nrf2/ARE) small molecule agonists: qHTS cell viability counter screen in human keratinocytes (AID 1919968; active = well fitted curve in the direction sought with a large enough effect in the repeat runs; an effect the other way counts as inactive or inconclusive; also: nearly all actives have a fitted effect of over 55% in size). Put shortly: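 CellTiter-Fluor fluorescence, read 1 h after reagent, gave viability in the same wells as the ARE-luciferase assay. KeratinoSens cells (1,500/well) had 23 h compound exposure at 37 C/5% CO2 following 5 h plating.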
Background: Quantitative high-throughput screening tests each substance at several concentrations.

Test [2] is described as follows: Nuclear factor erythroid 2-related factor 2/antioxidant responsive element (Nrf2/ARE) small molecule agonists: luciferase reporter gene qHTS assay in human keratinocytes (AID 1919969). Also: nearly all actives have a fitted effect of over 35% in size. In general terms: Reporter assays use an easily measured gene product as a stand-in for the process of interest.
Test [3] concerns the target Gonadotropin-releasing hormone receptor (Homo sapiens) (UniProt P30968). Briefly: Human gonadotropin-releasing hormone receptor (GnRHR) small molecule agonists, calcium flux assay in GnRHR-HEK293 cells (AID 1920063). Also: nearly all actives have a fitted effect of over 35% in size. Put shortly: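 Agonist mode: compounds at 15 concentrations, in triplicate, went onto calcium dye-loaded GnRHR-HEK293 cells. Intracellular calcium was then followed as 480/540 nm fluorescence at 1 s intervals over 3 min.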
A general note: Calcium assays in cells follow changes in intracellular calcium, usually with a dye or a luminescent sensor.

In test [4] the target is KiSS-1 receptor (Homo sapiens) (UniProt Q969F8). The test can be described thus: Human kisspeptin (KISS1R) small molecule agonists, calcium flux assay in KISS1R-HEK293 cells (AID 1920064; active = well fitted curve in the direction sought with a large enough effect in the repeat runs; an effect the other way counts as inactive or inconclusive). A digest of the protocol:
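Agonist mode: intracellular calcium rise tracked at 1 s intervals over 3 min (480/540 nm) immediately after compound addition to dye-loaded KISS1R-HEK293 stable cells. Each compound tested at 15 concentrations in triplicate.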

Test [5] can be described thus: G protein-coupled receptor (GPCR) small molecule agonists, calcium flux assay: HEK293 wild type cell line counter screen (AID 1920065). A digest of the protocol:
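Calcium flux counter screen: compound added in agonist mode at 15 concentrations in triplicate to dye-loaded parental HEK293 cells. Fluorescence (480/540) read kinetically for 3 min; ATP served as positive control.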

A short description of test [6]: p53 small molecule agonists, cell-based qHTS assay with human liver microsomes (AID 1963577).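 Also: p53 response element beta-lactamase reporter cells with liver microsomes plus NADPH.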 A digest of the protocol: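 Reporter activation was measured by LiveBLAzer fluorescence intensity in p53RE-bla cells, which had been exposed to compounds for 16 h at 37 C alongside 0.5 mg/mL human liver microsomes and 0.5 mg/mL NADPH (final concentrations).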
Test [7] is described as follows: p53 small molecule agonists, cell-based qHTS assay with rat liver microsomes (AID 1963578). Put shortly: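 Compound in DMSO added to p53RE-bla cells 5 h post-plating; rat microsomes/NADPH 0.5 mg/mL final; 16 h, 37 C; LiveBLAzer 2 h RT.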
Test [8] is described as follows: p53 small molecule agonists, cell-based qHTS assay with human liver microsomes: qHTS cell viability counter screen (AID 1963579). Also: nearly all actives have a fitted effect of over 45% in size. A digest of the protocol:
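HLM-supplemented (0.5 mg/mL final) and NADPH-supplemented (0.5 mg/mL final) p53RE-bla cultures, 4,000 cells per well, were dosed with compounds in DMSO for 16 h at 37 C; luminescent ATP detection (CellTiter-Glo, 30 min, room temperature) quantified surviving cells.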

Test [9] can be described thus: p53 small molecule agonists, cell-based qHTS assay with rat liver microsomes: qHTS cell viability counter screen (AID 1963580). Also: nearly all actives have a fitted effect of over 45% in size. Put shortly: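 Cytotoxicity counter screen: intracellular ATP measured by CellTiter-Glo luminescence in the same wells as the beta-lactamase reporter read, on HCT-116 p53RE-bla cells exposed 16 h at 37 C to compounds with rat liver microsomes and NADPH, each 0.5 mg/mL final.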

A short description of test [10]: p53 small molecule agonists, cell-based qHTS assay: qHTS cell viability counter screen (AID 1963581). Also: nearly all actives have a fitted effect of over 45% in size. A digest of the protocol:
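Counter screen read by CellTiter-Glo luminescence (ATP content, 30 min at room temperature), run in the same wells as the beta-lactamase reporter read. HCT-116 p53RE-bla cells saw compounds for 16 h at 37 C.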

A short description of test [11]: p53 small molecule agonists, cell-based qHTS assay (AID 1963582; active = well fitted activation curve with a large enough effect in the signal ratio in the repeat runs, not every such curve was filed as active; the % refers to the signal ratio). Put shortly:
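Read-out is beta-lactamase FRET fluorescence after 2 h at room temperature with LiveBLAzer B/G substrate. p53 response element-bla cells were treated 16 h at 37 C with compounds in DMSO, added 5 h after seeding.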

The target in test [12] is 5-hydroxytryptamine receptor 2A (Homo sapiens) (UniProt P28223). The test can be described thus: 5-hydroxytryptamine receptor 2A (HTR2A) small molecule agonists, cell-based qHTS assay (AID 1963587). Also: nearly all actives have a fitted effect of over 30% in size. Put shortly: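 CHO cells stably expressing human HTR2A, plated 18 h, loaded with calcium dye 1 h at 37 C. Agonist mode: compounds added and intracellular calcium fluorescence recorded kinetically for 2 min at 1 sec intervals.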

In test [13] the target is Muscarinic acetylcholine receptor M1 (Homo sapiens) (UniProt P11229). The test can be described thus: Cholinergic receptor muscarinic 1 (CHRM1) small molecule antagonists, cell-based qHTS assay (AID 1963588). Also: nearly all actives have a fitted effect of over 40% in size. Also: potency is read from the fitted curve at half-maximal effect. A digest of the protocol:
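Compounds were tested at 15 concentrations in three independent runs. Dye-loaded CHRM1-CHO cells were exposed 5 min at room temperature before stimulation by acetylcholine added at 50nM. Intracellular calcium was read kinetically on FDSS for 3 min.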

Test [14] has the same target. The test can be described thus: Cholinergic receptor muscarinic 1 (CHRM1) small molecule agonists, cell-based qHTS assay (AID 1963589). Also: nearly all actives have a fitted effect of over 35% in size. Put shortly:
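Agonist-mode calcium-flux screen: compounds at 15 concentrations, three independent runs, were pin-transferred onto dye-loaded human CHRM1-CHO cells. Fluorescence was then recorded kinetically every second over minutes.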

A short description of test [15]: cAMP Responsive Elements (CRE) small molecule antagonists, cell-based qHTS assay (AID 1963591; active = well fitted inhibition curve with a large enough effect in the signal ratio in the repeat runs, not every such curve was filed as active; the % refers to the signal ratio). A digest of the protocol:
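Antagonist mode: compounds are added alongside the adenylyl cyclase activator NKH477 (0.25 uM final) to CRE-bla HEK293T cells for 3 h. LiveBLAzer FRET substrate, 2 h at room temperature, reports bla expression.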

Test [16] deals with Beta-2 adrenergic receptor (Homo sapiens) (UniProt P07550). Briefly: Adrenergic beta2 receptor (ADRB2) small molecule antagonists, cell-based qHTS assay (AID 1963592). Also: series mostly up to about 92 µM; nearly all actives have a fitted effect of over 50% in size. Put shortly:
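Assay format: CHO-ADRB2 cells, 18-20hr seeding at 37C/5% CO2, then compound plus 1nM isoproterenol agonist mix for 0.5hr RT. Homogeneous time-resolved fluorescence cAMP detection after 1hr, expressed as 665/615 nm ratio.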

Test [17] concerns the target D(2) dopamine receptor (Homo sapiens) (UniProt P14416). Briefly: Dopamine D2 receptor (DRD2) small molecule agonists, cell-based qHTS assay (AID 1963594). Also: nearly all actives have a fitted effect of over 35% in size. A digest of the protocol: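 HEK293 cells stably expressing human DRD2, pre-treated with PDE inhibitor Ro20-1724 (0.1 mM final) and compound 10 min at room temperature, then stimulated with NKH477 (200nM […]) for 30 min. cAMP read by HTRF (665/620 nm).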

Test [18] shares this target. Briefly: Dopamine D2 receptor (DRD2) small molecule antagonists, cell-based qHTS assay (AID 1963595; active = well fitted inhibition curve with a large enough effect in the signal ratio in the repeat runs, with a control signal flat; the % refers to the signal ratio; also: potency is read from the fitted curve at half-maximal effect). Put shortly:
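Cells were plated and grown for 24 h at 37 °C. Ro20-1724 (0.1 mM final) went in first, then compound for 10 min. NKH477 (200 nM) with quinpirole (12 nM) followed for 30 min at RT, then HTRF detection reagents for 1 h.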

A short description of test [19]: cAMP Responsive Elements (CRE) small molecule agonists, cell-based qHTS assay (AID 1963590). Put shortly:
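Agonist mode: compound added to CRE-bla HEK 293T cells (2,000/well, 18 h after plating) for 3 h at 37 C/5% CO2. Reporter activity detected via FRET beta-lactamase substrate, 2 h room-temperature loading.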

The target of test [20] is Beta-2 adrenergic receptor (Homo sapiens) (UniProt P07550). Briefly: Adrenergic beta2 receptor (ADRB2) small molecule agonists, cell-based qHTS assay (AID 1963593).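 Also: CHO cells stably overexpressing human ADRB2.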 A digest of the protocol:
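CHO cells stably over-expressing ADRB2 were plated overnight at 37C, then dosed with compounds plus a stimulation mix containing 100uM IBMX and 25uM Ro-20-1724 for 0.5hr at room temperature. cAMP was measured by HTRF competition, 1hr.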

A number with no mark means an inactive call. Results filed as inconclusive are left out. Activity calls are given as the source filed them. Unless noted, calls follow the shape of the full dose curve.
% is scaled to controls: 0 for no effect and ±100 for the full control effect.

D(2) dopamine receptor (Homo sapiens), sequence (P14416 whole entry, looked up): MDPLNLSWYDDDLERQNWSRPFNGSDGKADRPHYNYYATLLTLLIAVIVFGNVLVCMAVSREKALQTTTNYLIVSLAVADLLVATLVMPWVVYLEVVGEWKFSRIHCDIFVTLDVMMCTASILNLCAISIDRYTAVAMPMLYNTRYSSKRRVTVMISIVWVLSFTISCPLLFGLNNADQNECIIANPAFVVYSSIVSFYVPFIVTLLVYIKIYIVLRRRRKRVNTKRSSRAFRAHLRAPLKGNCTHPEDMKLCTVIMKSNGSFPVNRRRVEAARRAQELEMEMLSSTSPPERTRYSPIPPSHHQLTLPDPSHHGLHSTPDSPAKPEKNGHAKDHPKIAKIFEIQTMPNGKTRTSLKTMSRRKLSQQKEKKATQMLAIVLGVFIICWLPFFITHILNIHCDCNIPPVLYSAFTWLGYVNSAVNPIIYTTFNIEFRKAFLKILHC
Muscarinic acetylcholine receptor M1 (Homo sapiens), sequence (P11229 whole entry, looked up): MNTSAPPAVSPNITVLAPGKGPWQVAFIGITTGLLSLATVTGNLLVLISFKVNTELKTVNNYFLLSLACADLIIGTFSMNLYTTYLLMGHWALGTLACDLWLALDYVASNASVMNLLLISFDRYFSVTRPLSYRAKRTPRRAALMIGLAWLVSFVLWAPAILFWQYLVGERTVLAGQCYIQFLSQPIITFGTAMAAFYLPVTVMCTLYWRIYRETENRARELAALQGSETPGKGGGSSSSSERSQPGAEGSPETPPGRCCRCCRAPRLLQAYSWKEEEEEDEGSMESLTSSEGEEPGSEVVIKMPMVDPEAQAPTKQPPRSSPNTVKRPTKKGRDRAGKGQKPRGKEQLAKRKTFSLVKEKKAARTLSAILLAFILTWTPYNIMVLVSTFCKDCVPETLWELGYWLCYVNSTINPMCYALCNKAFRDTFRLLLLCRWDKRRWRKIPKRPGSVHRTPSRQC
Beta-2 adrenergic receptor (Homo sapiens), sequence (P07550 whole entry, looked up): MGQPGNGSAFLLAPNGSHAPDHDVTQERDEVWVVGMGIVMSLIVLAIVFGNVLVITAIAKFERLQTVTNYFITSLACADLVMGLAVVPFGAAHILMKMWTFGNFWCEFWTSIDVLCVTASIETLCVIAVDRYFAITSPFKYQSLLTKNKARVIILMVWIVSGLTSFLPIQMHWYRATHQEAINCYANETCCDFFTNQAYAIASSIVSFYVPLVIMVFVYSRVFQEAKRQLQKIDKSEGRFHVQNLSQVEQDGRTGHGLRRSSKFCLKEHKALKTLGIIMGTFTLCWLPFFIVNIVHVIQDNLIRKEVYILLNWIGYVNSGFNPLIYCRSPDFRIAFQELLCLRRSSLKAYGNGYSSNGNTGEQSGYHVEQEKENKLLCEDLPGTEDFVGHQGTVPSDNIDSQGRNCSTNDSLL
Gonadotropin-releasing hormone receptor (Homo sapiens), sequence (P30968 whole entry, looked up): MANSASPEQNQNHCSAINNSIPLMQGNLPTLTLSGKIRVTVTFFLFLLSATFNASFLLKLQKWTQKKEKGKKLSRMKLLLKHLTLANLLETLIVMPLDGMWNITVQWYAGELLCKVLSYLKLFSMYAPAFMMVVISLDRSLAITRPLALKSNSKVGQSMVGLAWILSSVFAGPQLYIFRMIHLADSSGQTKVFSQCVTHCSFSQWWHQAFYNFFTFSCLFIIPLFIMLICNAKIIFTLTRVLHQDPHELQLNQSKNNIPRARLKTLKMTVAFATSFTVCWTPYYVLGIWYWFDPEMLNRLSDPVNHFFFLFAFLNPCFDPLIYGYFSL
5-hydroxytryptamine receptor 2A (Homo sapiens), sequence (P28223 whole entry, looked up): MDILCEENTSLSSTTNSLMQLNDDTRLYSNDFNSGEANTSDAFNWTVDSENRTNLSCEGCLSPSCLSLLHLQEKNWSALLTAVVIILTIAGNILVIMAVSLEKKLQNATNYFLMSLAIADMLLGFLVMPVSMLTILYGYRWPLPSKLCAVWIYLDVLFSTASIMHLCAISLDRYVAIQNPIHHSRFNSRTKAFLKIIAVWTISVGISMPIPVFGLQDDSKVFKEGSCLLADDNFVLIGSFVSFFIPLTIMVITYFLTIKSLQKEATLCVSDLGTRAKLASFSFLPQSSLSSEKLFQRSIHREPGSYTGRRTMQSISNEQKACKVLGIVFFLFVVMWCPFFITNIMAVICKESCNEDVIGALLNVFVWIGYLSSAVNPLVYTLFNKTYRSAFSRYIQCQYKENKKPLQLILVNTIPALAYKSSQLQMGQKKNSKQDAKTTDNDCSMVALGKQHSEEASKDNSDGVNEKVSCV
KiSS-1 receptor (Homo sapiens), sequence (Q969F8 whole entry, looked up): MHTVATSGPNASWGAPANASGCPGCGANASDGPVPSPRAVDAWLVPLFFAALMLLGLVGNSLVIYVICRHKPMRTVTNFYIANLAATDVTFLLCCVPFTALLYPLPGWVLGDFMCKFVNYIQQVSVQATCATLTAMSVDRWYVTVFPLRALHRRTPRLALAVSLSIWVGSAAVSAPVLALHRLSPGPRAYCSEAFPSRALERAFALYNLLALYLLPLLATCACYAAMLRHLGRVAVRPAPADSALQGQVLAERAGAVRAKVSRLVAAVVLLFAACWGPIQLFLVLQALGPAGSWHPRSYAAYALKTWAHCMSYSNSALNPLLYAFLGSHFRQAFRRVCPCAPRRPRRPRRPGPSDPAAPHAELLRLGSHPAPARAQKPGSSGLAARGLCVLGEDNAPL

For the compound `CCOC(=O)CC#N`, the Potency entry in [1], in [2], in [3], in test [6], in test [7] and in test [8] was “inactive” each time. Moreover, the Potency entry in test [9], in test [10], in test [11], in test [12], in test [13] and in test [14] was “inactive” each time. Also, the Potency result in test [15], in test [16], in [17] and in [18] was “inactive” throughout. For the same compound, the outcome in test [4] and in test [5] was inactive.

With `COc1ccc(-c2cc(C(F)F)nn2-c2ccc(S(N)(=O)=O)cc2)cc1F`, the Potency result in test [1], in [2], in test [3], in test [6], in [7] and in [8] was “inactive” in each case. Besides, the Potency entry in [9], in test [10], in test [11], in test [12], in [13] and in test [14] was “inactive” throughout. Also, the Potency result in [17] and in test [18] was “inactive” in each case. The result in [4] and in test [5] was inactive.

Regarding `CCN1CCN(c2cc(-c3ccc(F)cc3)c3c(n2)CCCCCC3)CC1`, the activity change, negative = cytotoxicity in test [1] is -1.5% [at 19 µM]; in [8], 11.2% [at 13.5 µM]; in test [9] it was 0.85% [at 13.5 µM]; in test [10], 1.98% [at 13.5 µM]. In addition, the activity, positive = activation in test [2] is -2.3% [at 19 µM]. In addition, the activity change in [3] is 17.8% [at 11.8 µM, hits give high values]. For the same compound, the activation was 8.32% [at 15.8 µM] in [4]; -0.133% [at 11.8 µM] in [5]; -0.562% [at 13.5 µM] in test [6]; -1.02% [at 13.6 µM] in test [7]; -0.331% [at 13.5 µM] in [11]; -5.11% [at 15.9 µM] in [12]. The Potency in [13] was 31.7 nM (active); in test [18], 32.6 nM (active). The activity change, negative = inhibition in test [15] is 1.59% [at 18.9 µM]; in test [16], -12.5% [at 19 µM].

Take `CC(C)NCCCC1(C(N)=O)c2ccccc2-c2ccccc21`: the Potency entry in [1], in [2], in [3], in test [6], in test [7] and in test [8] was “inactive” in each case. The Potency result in test [9], in test [10], in test [11], in test [12], in test [14] and in test [19] was “inactive” in each case. Moreover, the Potency result in test [15], in test [16], in [17] and in [18] was “inactive” each time. The outcome in [4] and in [5] was inactive.

For the compound `CCCCCC[C@@H](CCC)C(=O)O`, the Potency entry in test [1], in [2], in test [3], in [6], in test [7] and in test [8] was “inactive” in each case. Besides, the Potency entry in test [9], in test [10], in test [11], in [12], in test [14] and in test [19] was “inactive” throughout. Besides, the Potency entry in test [15], in test [16], in test [20], in test [17] and in test [18] was “inactive” each time. Also, the result in test [4] and in test [5] was inactive.

As to `O=[N+]([O-])c1ccc(F)c(Cl)c1`, the Potency result in test [1], in [2], in [3], in test [6], in [7] and in test [8] was “inactive” each time. Also, the Potency result in test [9], in [10], in [11], in test [12], in test [14] and in [19] was “inactive” each time. For the same compound, the Potency result in test [15], in test [17] and in [18] was “inactive” in each case. The result in test [4] and in test [5] was inactive.

As to `CCCCN1CCCC1C(=O)Nc1c(C)cc(C)cc1C` (stereo not given), the Potency result in [1], in test [2], in test [3], in test [6], in [7] and in [8] was “inactive” in each case. Besides, the Potency entry in [9], in [10], in test [11], in test [12], in [13] and in test [14] was “inactive” throughout. Further, the Potency result in test [16] and in test [18] was “inactive” throughout. Besides, the outcome in test [4] and in test [5] was inactive.
